The source of these data is PubChem BioAssay (Tox21).

Values joined by “and” are separate entries in the source; they are usually repeats but may differ in a detail not shown here. Equal values may be shown once. Results filed as inconclusive are left out. Active and inactive are the calls of the source. Unless noted, calls follow the shape of the dose curve; as a rule, active = well fitted curve in the direction sought with a large enough effect in the repeat runs; inconclusive = weak or mixed curves; inactive = no such curve, though single readings can be large; an effect the other way counts as inactive or inconclusive.

Assay [1] in a line: qHTS assay to identify small molecule antagonists of the peroxisome proliferator-activated receptor delta (PPARd) signaling pathway - cell viability counter screen (AID 743213). Also: nearly all actives have a fitted effect of over 50% in size. Also: potency is read from the fitted curve at half-maximal effect. Put shortly:
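Same-well viability: cells pre-incubated 5 h, dosed with compound plus 300 nM L165041, kept 17 h at 37 C, FRET substrate 2 h RT, then CellTiter-Glo 30 min RT and luminescence.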

The target in assay [2] is Peroxisome proliferator-activated receptor delta (Homo sapiens) (UniProt Q03181). The experiment in a line: qHTS assay to identify small molecule antagonists of the peroxisome proliferator-activated receptor delta (PPARd) signaling pathway (AID 743215; active = well fitted inhibition curve with a large enough effect in the signal ratio in the repeat runs, not every such curve was filed as active; the % refers to the signal ratio;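 also: cells stimulated with agonist L165041 at 300 nM final during compound exposure; series mostly up to about 62 µM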). Put shortly: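 With L165041 present at 300 nM final, compounds were incubated 17 h at 37 C on PPARd UAS-bla HEK293H cells. A FRET-based beta-lactamase substrate was then applied for 2 h at room temperature and fluorescence intensity recorded.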

Assay [3] is described as follows: qHTS assay to identify small molecule agonists of the farnesoid-X-receptor (FXR) signaling pathway - cell viability counter screen (AID 743218). Also: nearly all actives have a fitted effect of over 45% in size. Also: potency is read from the fitted curve at half-maximal effect. In a few lines: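 After 16 h at 37 C with test compounds, FXR-bla HEK 293T cells were given LiveBLAzer B/G substrate for 2 h at RT and then CellTiter-Glo; luminescence was taken after 30 min.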
Assay [4] can be described thus: qHTS assay to identify small molecule antagonists of the farnesoid-X-receptor (FXR) signaling pathway - cell viability counter screen (AID 743221; active = well fitted cell-killing curve with a large enough effect in the repeat runs, not every such curve was filed as active; also: nearly all actives have a fitted effect of over 50% in size; also: potency is read from the fitted curve at half-maximal effect). In a few lines:
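Multiplexed counter screen: viability of FXR-bla HEK 293T cells under agonist stimulation by chenodeoxycholic acid (50 uM, final) and test compound for 16 h at 37 C, measured by CellTiter-Glo luminescence in the reporter wells.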

In assay [5] the target is Vitamin D3 receptor (Homo sapiens) (UniProt P11473). The experiment in a line: qHTS assay to identify small molecule agonists of the vitamin D receptor (VDR) signaling pathway (AID 743222; calls by dose curve). In a few lines:
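VDR-bla cells were seeded, left 4 h, treated with compounds in DMSO for 16 h, incubated 2 h at RT with B/G FRET substrate, and read for fluorescence.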

The nature of assay [6]: qHTS assay to identify small molecule agonists of the vitamin D receptor (VDR) signaling pathway - cell viability counter screen (AID 743224). Also: nearly all actives have a fitted effect of over 50% in size. Also: potency is read from the fitted curve at half-maximal effect. Put shortly:
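Here cell health was gauged by luminescent ATP detection (CellTiter-Glo, 30 min RT) in VDR-bla cells that had been incubated with test compounds for 16 h at 37C and 5% CO2.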

Assay [7] in a line: qHTS assay to identify small molecule antagonists of the vitamin D receptor (VDR) signaling pathway - cell viability counter screen (AID 743225). Also: nearly all actives have a fitted effect of over 50% in size. Also: potency is read from the fitted curve at half-maximal effect. In a few lines: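 HEK293T VDR-bla; cpd + 1a,25-(OH)2D3 3 nM final, 16 h 37C/5% CO2; B/G FRET substrate 2 h RT; then CellTiter-Glo 30 min RT, luminescence.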
Assay [8] in a line: qHTS assay to identify small molecule agonists of the NFkB signaling pathway - cell viability counter screen (AID 1159515; calls by dose curve; also: nearly all actives have a fitted effect of over 55% in size; also: potency is read from the fitted curve at half-maximal effect). In a few lines: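 5 hr compound treatment of NFkB-bla ME-180 cells (2,000/well, seeded overnight beforehand), followed by reporter substrate for 1.5 hr. CellTiter-Glo added afterward; luminescence after 30 min RT.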
The nature of assay [9]: qHTS assay to identify small molecule agonists of the endoplasmic reticulum stress response signaling pathway - cell viability counter screen (AID 1159517; calls by dose curve; also: nearly all actives have a fitted effect of over 50% in size; also: potency is read from the fitted curve at half-maximal effect). Put shortly: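 Luminescence readout: CellTiter-Glo, 30 min RT, same wells as the ESRE-bla reporter read. HeLa ESRE-bla, 1,500 cells/well, o/n 37 C; cpd 5 hr 37 C/5% CO2.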
Assay [10] in a line: qHTS assay to identify small molecule antagonists of the retinoid-related orphan receptor gamma (ROR-gamma) signaling pathway - cell viability counter screen (AID 1159520). Also: nearly all actives have a fitted effect of over 50% in size. Also: potency is read from the fitted curve at half-maximal effect. In a few lines: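 Tet-on ROR gamma CHO cells (1,000/well) were plated 4 hr, given compounds in DMSO for 2 hr at 37 C, then induced with 1 uM final doxycycline for 16 hr. Viability was read as ATP by CellTiter-Glo luminescence after 30 min.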

The nature of assay [11]: qHTS assay to identify small molecule agonists of the AP-1 signaling pathway - cell viability counter screen (AID 1159525; calls by dose curve; also: nearly all actives have a fitted effect of over 55% in size; also: potency is read from the fitted curve at half-maximal effect). Put shortly: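 ME-180 AP-1-bla, 2500 cells/well, Opti-MEM + 0.5% dialyzed FBS; overnight 37 °C; cpd 15-pt titration, 5 h 37 °C; CellTiter-Glo 30 min RT; luminescence read; normalised to TOAB and DMSO controls.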
A short description of assay [12]: qHTS assay to identify small molecule agonists of the RXR signaling pathway - cell viability counter screen (AID 1159529). Also: nearly all actives have a fitted effect of over 50% in size. Also: potency is read from the fitted curve at half-maximal effect. In a few lines: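 Steps: seed RXR-alpha-UAS-bla HEK 293T cells in assay medium containing 2% charcoal-stripped FBS; incubate 5 hr; add compounds in DMSO; incubate 16 hr at 37 C; after the bla read, add CellTiter-Glo and read luminescence at 30 min.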

Assay [13] concerns the target Bile acid receptor (Homo sapiens) (UniProt Q96RI1). Nature of the assay: qHTS assay to identify small molecule antagonists of the farnesoid-X-receptor (FXR) signaling pathway (AID 743217; active = well fitted inhibition curve with a large enough effect in the signal ratio in the repeat runs, not every such curve was filed as active; the % refers to the signal ratio). In a few lines:
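In this cell-based antagonist screen, inhibition of CDCA-driven (50 uM final) UAS-beta-lactamase expression in HEK 293T cells was measured by FRET fluorescence following 16 h compound exposure at 37 °C.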

The target is the same in assay [14]. Nature of the assay: qHTS assay to identify small molecule agonists of the farnesoid-X-receptor (FXR) signaling pathway (AID 743220; active = well fitted activation curve with a large enough effect in the signal ratio in the repeat runs, not every such curve was filed as active; the % refers to the signal ratio). Put shortly:
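Beta-lactamase reporter under UAS control in GeneBLAzer FXR HEK 293T cells (5000/well) measured with LiveBLAzer FRET substrate after 2 h at room temperature. Compound exposure lasted 16 h at 37C.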

Assay [15] has as its target Peroxisome proliferator-activated receptor delta (Homo sapiens) (UniProt Q03181). The experiment in a line: qHTS assay to identify small molecule agonists of the peroxisome proliferator-activated receptor delta (PPARd) signaling pathway (AID 743212; calls by dose curve). In a few lines: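 GeneBLAzer PPARd UAS-bla HEK293H cells (beta-lactamase reporter under UAS control), plated and rested 5 h at 37 C, then exposed to compounds in DMSO at 37 C; LiveBLAzer B/G FRET substrate added, 2 h room temperature, fluorescence read.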

A short description of assay [16]: qHTS assay to identify small molecule agonists of the AP-1 signaling pathway (AID 1159526; calls by dose curve).
Assay [17] concerns the target Retinoic acid receptor RXR-alpha (Homo sapiens) (UniProt P19793). Nature of the assay: qHTS assay to identify small molecule agonists of the RXR signaling pathway (AID 1159527; calls by dose curve; also: nearly all actives have a fitted effect of over 35% in size). In a few lines:
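Cells plated at 2,000/well, rested 5 hr at 37 C, pin-dosed with DMSO compound solutions, incubated 16 hr, then loaded with B/G FRET substrate for 2 hr at RT before dual-emission fluorescence reading.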

Assay [18] concerns the target Nuclear receptor ROR-gamma (Homo sapiens) (UniProt P51449). The experiment in a line: qHTS assay to identify small molecule antagonists of the retinoid-related orphan receptor gamma (ROR-gamma) signaling pathway (AID 1159521). Put shortly:
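Cells were plated, rested 4 h at 37 C, exposed to compounds for 2 h, then given 1 uM final doxycycline hyclate to induce RORγ expression. After 16 h, ONE-Glo luminescence from the ROR response element reporter was measured.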

Chain of Bile acid receptor (Homo sapiens) (Q96RI1 whole entry, looked up): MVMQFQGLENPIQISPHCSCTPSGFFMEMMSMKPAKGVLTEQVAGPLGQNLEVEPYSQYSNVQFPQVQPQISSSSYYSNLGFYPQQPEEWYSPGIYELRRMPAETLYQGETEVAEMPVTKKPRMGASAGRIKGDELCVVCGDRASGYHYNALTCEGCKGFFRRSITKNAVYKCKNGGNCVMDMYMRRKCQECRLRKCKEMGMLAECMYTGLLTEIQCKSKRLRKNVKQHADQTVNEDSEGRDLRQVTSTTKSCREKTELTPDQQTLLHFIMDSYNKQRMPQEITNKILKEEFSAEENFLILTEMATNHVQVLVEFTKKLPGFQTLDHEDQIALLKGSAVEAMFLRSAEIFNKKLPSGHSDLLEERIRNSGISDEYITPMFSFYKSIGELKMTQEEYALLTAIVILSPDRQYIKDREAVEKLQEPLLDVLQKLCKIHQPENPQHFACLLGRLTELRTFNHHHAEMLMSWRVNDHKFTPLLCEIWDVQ
Chain of Peroxisome proliferator-activated receptor delta (Homo sapiens) (Q03181 whole entry, looked up): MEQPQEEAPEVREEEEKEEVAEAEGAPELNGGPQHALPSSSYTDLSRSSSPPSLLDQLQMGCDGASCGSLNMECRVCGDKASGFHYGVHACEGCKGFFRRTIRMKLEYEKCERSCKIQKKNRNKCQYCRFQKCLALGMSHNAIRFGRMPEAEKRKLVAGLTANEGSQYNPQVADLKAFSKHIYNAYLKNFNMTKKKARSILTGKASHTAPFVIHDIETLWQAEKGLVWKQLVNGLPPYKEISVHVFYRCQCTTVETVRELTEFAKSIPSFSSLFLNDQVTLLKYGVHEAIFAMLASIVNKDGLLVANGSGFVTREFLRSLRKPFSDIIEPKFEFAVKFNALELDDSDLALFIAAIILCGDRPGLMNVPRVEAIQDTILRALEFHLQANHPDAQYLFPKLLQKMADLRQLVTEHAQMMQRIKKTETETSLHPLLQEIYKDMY
Chain of Vitamin D3 receptor (Homo sapiens) (P11473 whole entry, looked up): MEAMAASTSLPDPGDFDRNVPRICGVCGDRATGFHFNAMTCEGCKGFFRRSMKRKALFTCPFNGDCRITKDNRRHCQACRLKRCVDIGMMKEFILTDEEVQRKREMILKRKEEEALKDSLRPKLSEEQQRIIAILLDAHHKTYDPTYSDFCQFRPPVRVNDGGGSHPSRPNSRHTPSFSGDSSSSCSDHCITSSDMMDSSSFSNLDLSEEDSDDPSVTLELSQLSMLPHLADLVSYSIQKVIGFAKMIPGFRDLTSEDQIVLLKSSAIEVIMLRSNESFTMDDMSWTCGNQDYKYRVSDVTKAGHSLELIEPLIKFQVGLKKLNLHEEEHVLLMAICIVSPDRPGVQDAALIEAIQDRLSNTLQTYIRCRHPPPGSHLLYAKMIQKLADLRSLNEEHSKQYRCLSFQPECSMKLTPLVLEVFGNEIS
Chain of Retinoic acid receptor RXR-alpha (Homo sapiens) (P19793 whole entry, looked up): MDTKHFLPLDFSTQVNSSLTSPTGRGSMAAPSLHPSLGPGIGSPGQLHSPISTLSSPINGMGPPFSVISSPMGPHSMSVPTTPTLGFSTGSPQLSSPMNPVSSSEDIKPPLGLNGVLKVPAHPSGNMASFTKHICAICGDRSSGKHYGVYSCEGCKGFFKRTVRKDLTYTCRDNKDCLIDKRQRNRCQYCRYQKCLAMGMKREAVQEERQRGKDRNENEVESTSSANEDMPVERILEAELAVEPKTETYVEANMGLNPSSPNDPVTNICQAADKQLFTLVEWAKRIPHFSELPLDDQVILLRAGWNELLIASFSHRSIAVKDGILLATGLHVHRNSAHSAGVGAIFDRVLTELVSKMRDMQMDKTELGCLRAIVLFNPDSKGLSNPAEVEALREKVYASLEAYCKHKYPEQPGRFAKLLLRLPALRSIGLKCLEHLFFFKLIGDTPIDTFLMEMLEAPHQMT

With `Clc1ccc2n[nH]nc2c1`, the Potency result in assay [1], in [2], in [3], in assay [4], in assay [5] and in assay [6] was “inactive” each time. The Potency entry in [7], in assay [8], in assay [9], in [10], in assay [11] and in [12] was “inactive” throughout.
As for `CC(C)(C)CC(C)(C)c1ccc(OCCOCC[N+](C)(C)Cc2ccccc2)cc1`, the Potency is 17.4 µM (active) in [1]; 48.9 µM (active) in assay [3]; 43.6 µM (active) and 26.6 µM (active) in assay [4]; 38.9 µM (active) and 26.6 µM (active) in assay [6]; 24.5 µM (active) in assay [8]; 21.9 µM (active) in assay [9]. The Potency in assay [10] is 54.4 µM (active); in [11], 24.5 µM (active); in [12] it was 6.91 µM (active) and 4.77 µM (active). Also, the Potency result in assay [13] and in assay [14] was “inactive” in each case.
On to `Nc1ccc2cc(S(=O)(=O)O)cc(O)c2c1N=Nc1ccccc1C(F)(F)F`, for which the Potency result in assay [15], in assay [1], in assay [2], in [13], in assay [3] and in assay [14] was “inactive” throughout. Also, the Potency entry in assay [4], in assay [5], in [6], in assay [7], in assay [8] and in [9] was “inactive” in each case. The Potency result in assay [10], in assay [11], in [16] and in assay [12] was “inactive” throughout.
As for `COc1ccc(-c2ccc3cc(C(=O)O)ccc3c2)cc1C12CC3CC(CC(C3)C1)C2`, the Potency was 7.5 µM (active) in [3]; 23.7 µM (active) in [6]; 21.3 µM (active) in assay [8]; 10.7 µM (active) in [9]; 29.8 µM (active) in [10]. For the same compound, the Potency result in assay [11], in assay [16] and in assay [17] was “inactive” in each case.
For the compound `O=C(Nc1cccc(C(F)(F)F)c1)c1cc(Br)cc(Br)c1O`, the Potency was 6.92 µM (active) in assay [1]; 4.36 µM (active) in assay [3]; 11 µM (active) in assay [4]; 2.19 µM (active) in [6]; 17.4 µM (active) in [7]; 54.9 µM (active) in assay [8]. Further, the Potency was 24.5 µM (active) in assay [9], 10.9 µM (active) in assay [10], 1.37 µM (active) in [18] and 21.9 µM (active) in [12].
